This passage reports growth results from PubChem BioAssay (NCI).

This is part of a sample that, as a whole, favours compounds with a hit. Of some 83,000 tested, about 20% had one in any assay.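 Percent growth is the endpoint: 0 to 100 indicates growth inhibition (40 means 60% inhibition), 0 means no net growth, and negative values indicate cell death.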 Values without a mark were called inactive. Calls of active or inactive are those of the source. The calls were made as follows: active = growth percent below 10; inactive = the rest.

Test systems include RPMI-8226 leukemia; OVCAR-8 ovarian; OVCAR-5 ovarian; OVCAR-4 ovarian; SK-OV-3 ovarian; IGROV1 ovarian; OVCAR-3 ovarian; HS 578T breast; NCI/ADR-RES ovarian; T-47D breast; BT-549 breast; MDA-MB-435 melanoma; SW-620 colon; MCF7 breast; HCT-116 colon; HCC-2998 colon; KM12 colon.
Experiment in all cases: NCI-60 one-dose screen, 48 h (100 = growth as untreated, 0 = no growth, -100 = all killed)
Details in all cases: 10 µM unless noted

For `Cc1nc(S(=O)(=O)c2ccccc2)c(S(=O)(=O)Cc2ccc([N+](=O)[O-])cc2)o1`, the growth in the assay on RPMI-8226 leukemia is 82.6%; in the assay on OVCAR-8 ovarian, 100%; in the assay with OVCAR-5 ovarian, 86.5%; in the assay on OVCAR-4 ovarian, 93.1%; with SK-OV-3 ovarian, 99.1%; in the assay with IGROV1 ovarian it was 95.8%. Also, the growth was 83.9% in the assay with OVCAR-3 ovarian; 87.6% with HS 578T breast; 104% in the assay on NCI/ADR-RES ovarian; 77% in the assay on T-47D breast; 87.7% in the assay with BT-549 breast; 101% in the assay on MDA-MB-435 melanoma. Moreover, the growth with SW-620 colon is 90.9%; in the assay on MCF7 breast, 74.2%; in the assay with HCT-116 colon, 86.6%; in the assay with HCC-2998 colon, 97.7%; in the assay with KM12 colon, 106%.
In the case of `COc1nc2ccc(C)cc2cc1-c1nc2c(cnn2-c2ccccc2)c(=O)[nH]1`, the growth in the assay on RPMI-8226 leukemia was 80.8%; with OVCAR-8 ovarian it was 94%; in the assay with OVCAR-5 ovarian it was 94.5%; in the assay on OVCAR-4 ovarian, 94.9%; with SK-OV-3 ovarian it was 73.6%; in the assay on IGROV1 ovarian, 77.4%. Besides, the growth was 50.2% in the assay with OVCAR-3 ovarian; 90.6% in the assay with HS 578T breast; 74.3% in the assay on NCI/ADR-RES ovarian; 81.9% with T-47D breast; 89.6% with BT-549 breast; 8.39% (active) in the assay on MDA-MB-435 melanoma. Further, the growth with SW-620 colon was 58.5%; in the assay on MCF7 breast, 50.6%; in the assay on HCT-116 colon, 67.2%; in the assay on HCC-2998 colon, 96.3%; with KM12 colon it was 70.6%.
For `O=C(N/N=C/c1c(Cl)cccc1Cl)c1ccc(C(F)(F)F)nc1Nc1cccc(C(F)(F)F)c1`, the growth in the assay with RPMI-8226 leukemia was 13.8%; in the assay on OVCAR-8 ovarian it was 18.7%; with OVCAR-5 ovarian, 20.5%; in the assay with OVCAR-4 ovarian, 13.1%; in the assay on SK-OV-3 ovarian it was 15%; in the assay with IGROV1 ovarian, 12.4%. Besides, the growth in the assay with OVCAR-3 ovarian was -58% (active); in the assay with HS 578T breast, 11.4%; with NCI/ADR-RES ovarian it was -4.2% (active); in the assay on T-47D breast it was -9.07% (active); in the assay on BT-549 breast, -5.79% (active); in the assay with MDA-MB-435 melanoma it was 24.2%. The growth in the assay on SW-620 colon was 7.71% (active); in the assay on MCF7 breast, 1.97% (active); in the assay with HCT-116 colon, -19.6% (active); in the assay on HCC-2998 colon, -29.2% (active); in the assay on KM12 colon it was 8.17% (active).
Regarding `O=S(=O)(NCCCNc1cc(-c2c(-c3cccc(O)c3)nc3sccn23)ccn1)c1cccc2ccccc12`, the growth is 8.85% (active) in the assay with RPMI-8226 leukemia; 19% with OVCAR-8 ovarian; 102% with OVCAR-5 ovarian; 36.4% in the assay with OVCAR-4 ovarian; 58.2% with SK-OV-3 ovarian; 30.6% in the assay on IGROV1 ovarian. The growth with OVCAR-3 ovarian is 40.1%; with HS 578T breast, 22.7%; with NCI/ADR-RES ovarian it was 77%; in the assay with T-47D breast it was 8.57% (active); in the assay with BT-549 breast it was 25.5%; in the assay on MDA-MB-435 melanoma, 35.6%. The growth with SW-620 colon was 47.1%; in the assay on MCF7 breast, 35.4%; with HCT-116 colon, 33.1%; in the assay on HCC-2998 colon, 59.2%; in the assay on KM12 colon it was 34.8%.
As to `CCCCCCN(CCCCCC)c1ccc(/C=C2/SC(=O)NC2=O)c(C)c1`, the growth in the assay on RPMI-8226 leukemia was 65.5%; in the assay with OVCAR-8 ovarian it was 80.6%; in the assay with OVCAR-5 ovarian, 109%; in the assay with OVCAR-4 ovarian, 69.6%; in the assay with SK-OV-3 ovarian it was 96.5%; with IGROV1 ovarian it was 83.6%. Further, the growth in the assay with OVCAR-3 ovarian was 86.7%; in the assay on HS 578T breast, 86.8%; with NCI/ADR-RES ovarian, 86.7%; in the assay with T-47D breast it was 77.2%; in the assay with BT-549 breast, 98.3%; with MDA-MB-435 melanoma, 82.1%. Besides, the growth is 88.6% in the assay on SW-620 colon; 79.2% in the assay with MCF7 breast; 63.7% with HCT-116 colon; 67.4% in the assay on HCC-2998 colon; 80.3% in the assay with KM12 colon.
As to `COc1cc(C(=O)/C=C/c2ccc(OCCCCCC[P+](c3ccccc3)(c3ccccc3)c3ccccc3)cc2)cc(OC)c1OC`, the growth is 0.339% (active) in the assay on RPMI-8226 leukemia; -45.5% (active) in the assay on OVCAR-8 ovarian; -13% (active) in the assay with OVCAR-5 ovarian; 10.1% in the assay on OVCAR-4 ovarian; -35.9% (active) in the assay with SK-OV-3 ovarian; -60.2% (active) with IGROV1 ovarian. Further, the growth in the assay on OVCAR-3 ovarian was -48% (active); in the assay with HS 578T breast it was -6.89% (active); with NCI/ADR-RES ovarian, 74.4%; with T-47D breast, -21.5% (active); in the assay on BT-549 breast it was -47.6% (active); in the assay with MDA-MB-435 melanoma, -58.9% (active). For the same compound, the growth was -80.4% (active) with SW-620 colon; -68.1% (active) with MCF7 breast; -77.3% (active) in the assay with HCT-116 colon; -20.3% (active) in the assay with HCC-2998 colon; -86.8% (active) in the assay with KM12 colon.
`Cc1nc2ccccc2c(/C=C/c2ccc(Cl)cc2)c1C(=O)/C=C/c1cccs1`: the growth in the assay with RPMI-8226 leukemia is 53.4%; with OVCAR-8 ovarian it was 74.9%; in the assay on OVCAR-5 ovarian, 92.6%; in the assay with OVCAR-4 ovarian, 60.7%; in the assay on SK-OV-3 ovarian it was 78.5%; in the assay on IGROV1 ovarian, 46.6%. In addition, the growth in the assay on OVCAR-3 ovarian is 82.2%; in the assay with HS 578T breast, 86.7%; in the assay on NCI/ADR-RES ovarian, 80.7%; with T-47D breast it was 50.1%; in the assay with BT-549 breast, 90.9%; in the assay with MDA-MB-435 melanoma, 89.3%. Further, the growth in the assay with SW-620 colon is 72.4%; in the assay with MCF7 breast, 41.9%; in the assay with HCT-116 colon, 33.9%; in the assay on HCC-2998 colon it was 73.5%; with KM12 colon it was 81.5%.
Consider `COc1ccc(-c2nn(C(=O)c3cc(OC)c(OC)c(OC)c3)c3cc(N)ccc23)cc1`, for which the growth with RPMI-8226 leukemia was 21.7%; in the assay with OVCAR-8 ovarian, 15.9%; in the assay with OVCAR-5 ovarian, 39.2%; with OVCAR-4 ovarian it was 58.1%; in the assay with SK-OV-3 ovarian, 31.5%; with IGROV1 ovarian, 23.9%. The growth was 0.527% (active) in the assay on OVCAR-3 ovarian; 35% in the assay with HS 578T breast; 15.6% in the assay on NCI/ADR-RES ovarian; 59.9% in the assay with T-47D breast; 21.5% in the assay with BT-549 breast; 5.29% (active) in the assay on MDA-MB-435 melanoma. Further, the growth in the assay on SW-620 colon is 31.6%; with MCF7 breast, 6.74% (active); with HCT-116 colon, 5.15% (active); in the assay on HCC-2998 colon, 25.1%; in the assay on KM12 colon it was 12.4%.
Consider `CCOC(=O)Cn1c(=O)c2c(c3ccccc3n2C)n2nnc(-c3ccccc3)c12`, for which the growth in the assay on RPMI-8226 leukemia is 136%; in the assay on OVCAR-8 ovarian, 106%; in the assay with OVCAR-5 ovarian it was 70.9%; in the assay on OVCAR-4 ovarian, 104%; in the assay with SK-OV-3 ovarian, 103%; in the assay on IGROV1 ovarian, 68.7%. The growth with OVCAR-3 ovarian was 109%; in the assay on HS 578T breast, 107%; in the assay on NCI/ADR-RES ovarian it was 102%; in the assay with T-47D breast, 104%; in the assay on BT-549 breast it was 114%; in the assay with MDA-MB-435 melanoma, 113%. Moreover, the growth in the assay on SW-620 colon is 109%; with MCF7 breast, 75.1%; in the assay on HCT-116 colon it was 90%; with HCC-2998 colon it was 109%; in the assay on KM12 colon it was 104%.
